Screening data from PubChem BioAssay.
HepG2 viability: counter-screen for TGF-b inhibitors: cytotoxicity in HepG2 cells; HepG2 CAGA-GFP viability, ATP luminescence, 18 h; 410,000 tested, 0.76% active; Potency, µM (highest dose often 46.1 µM), without a hit: top-dose activity change, negative = cytotoxicity, usual class: cytotoxic; AID 588856; also: potency is read from the fitted curve at half-maximal effect
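HepG2 CAGA-GFP cells (1000/well, DMEM with 1% FBS) received compound, then TGF-beta at 500 pg/mL final, and were incubated 18 hours at 37 degrees C. Viability was read by CellTiter-Glo luminescence. Media-only wells were set as complete cell-killing and DMSO as no toxicity.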
DT40 TDP1 no CPT: qHTS for Inhibitors of human tyrosyl-DNA phosphodiesterase 1 (TDP1): qHTS in cells in absence of CPT. 420,000 tested, 15% active. DT40 Tdp1-/- hTDP1 cells, no CPT, ATP luminescence, 48 h. Potency, µM (series often up to 46.2 µM), without a hit: at the highest dose activity change, negative = growth inhibition, usual class: inhibitors; also: potency is read from the fitted curve at half-maximal effect; % is scaled to controls: 0 for no effect and ±100 for the full control effect; nearly all actives have a fitted effect of over 55% in size
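Chicken DT40 Tdp1-/- cells complemented with human TDP1, screened without camptothecin (DMSO vehicle only), 400 cells/well. Compounds pin-transferred, cells incubated at 37 °C for at least 48 hr. Growth read as ATP-dependent luminescence (CellTiter-Glo, 30 min at RT).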
IL1B secr inh: inflammasome signaling inhibition, IL-1 beta readout; AID 743279; 360,000 tested, 4.7% active; THP-1 LPS/ATP IL-1B secretion, AlphaLISA, 16 h; hits give low values; activity change, % at 57.5 µM; in the data active = activity change below about -50%; inconclusive = mostly about -30% to -49%; also: % is scaled to controls: 0 for no effect and ±100 for the full control effect
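Secreted IL-1B measured by AlphaLISA bead assay after 16 h compound exposure of THP-1 cells; compounds (final up to 57.5 uM) added 1 h before LPS (250 ng/mL) and ATP (1.25 mM) stimulation; lower signal means less secretion.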
TDP1 block: inhibitors of human tyrosyl-DNA phosphodiesterase TDP1; Q9NUW8; recombinant TDP1, AlphaScreen DNA substrate cleavage; Potency, µM (top dose mostly 130 µM), for the others: at the top dose activity change, negative = inhibition, actives largely listed as inhibitors; 350,000 tested, 0.28% active; also: potency is read from the fitted curve at half-maximal effect; % is scaled to controls: 0 for no effect and ±100 for the full control effect; nearly all actives have a fitted effect of over 40% in size
Target sequence (Q9NUW8 whole entry, looked up): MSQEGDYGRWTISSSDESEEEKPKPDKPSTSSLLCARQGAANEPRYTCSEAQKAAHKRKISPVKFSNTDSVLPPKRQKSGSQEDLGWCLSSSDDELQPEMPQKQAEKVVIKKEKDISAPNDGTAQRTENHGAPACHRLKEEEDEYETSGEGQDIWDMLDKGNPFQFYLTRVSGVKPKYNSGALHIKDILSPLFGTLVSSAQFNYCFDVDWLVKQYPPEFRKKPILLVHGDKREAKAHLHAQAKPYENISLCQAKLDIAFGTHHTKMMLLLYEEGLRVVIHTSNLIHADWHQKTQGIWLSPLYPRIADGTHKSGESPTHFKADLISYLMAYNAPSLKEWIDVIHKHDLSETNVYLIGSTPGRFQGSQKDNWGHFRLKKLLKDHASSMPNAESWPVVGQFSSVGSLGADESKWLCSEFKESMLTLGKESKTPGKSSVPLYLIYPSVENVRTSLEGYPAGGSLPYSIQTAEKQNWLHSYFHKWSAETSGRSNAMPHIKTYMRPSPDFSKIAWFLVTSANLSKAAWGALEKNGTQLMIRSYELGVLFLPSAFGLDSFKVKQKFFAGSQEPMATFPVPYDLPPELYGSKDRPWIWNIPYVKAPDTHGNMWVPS
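Compounds were preincubated with Tdp1 (1 nM final) for 15 min at room temperature before substrate (15 nM final) started a 5 min reaction; beads (10 ug/ml final) were then added for 10 min before AlphaScreen detection.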
TDP1 cell CPT: growth inhibition of DT40 Tdp1-/-;hTDP1 cells with camptothecin (screen for TDP1 inhibitors); chicken DT40 Tdp1-/-;hTDP1 cells + 20 nM CPT, ATP luminescence, 48 h; Potency, µM (highest dose often 46.2 µM), for inactives: top-dose activity change, negative = growth inhibition, most hits filed as inhibitors; 420,000 tested, 12% active; also: potency is read from the fitted curve at half-maximal effect; % is scaled to controls: 0 for no effect and ±100 for the full control effect; nearly all actives have a fitted effect of over 55% in size
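Cell growth measured by CellTiter-Glo luminescence after a minimum 48 h, 37 C compound exposure with 20 nM CPT in Tdp1-knockout DT40 cells stably expressing hTDP1, seeded 400/well; qHTS titration format.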
TGFb inhibitor: blocks TGF-b signaling; HepG2 CAGA-GFP TGF-b/SMAD3 reporter, GFP fluorescence, 18 h; TGF-beta stimulated, 500 pg/mL final; Potency, µM (titrated, usually from 46.1 µM), inactives show at the top dose activity, negative = inhibition, most hits filed as inhibitors; 410,000 tested, 1.2% active; AID 588855; also: potency is read from the fitted curve at half-maximal effect; % is scaled to controls: 0 for no effect and ±100 for the full control effect; nearly all actives have a fitted effect of over 65% in size
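Inhibition was scored as loss of TGF-beta-induced (500 pg/mL final, 18 hours, 37 degrees C) GFP in HEPG2 cells carrying a CAGA-GFP reporter, in DMEM with 1% FBS. Well GFP was summed per cell; Activity was normalised to unstimulated and stimulated DMSO wells, then concentration-response fitting.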
Numbers without * were called inactive; ? = inconclusive; · = no result shown; [ ] = dose if it differs, or a comment. A selection: hits, their analogues and other compounds. The true share with any hit is near 19%. Unless noted, calls follow the shape of the dose curve; as a rule, active = well fitted curve in the direction sought with a large enough effect; inconclusive = small, poorly fitted or top-dose-only effect, or another doubt; inactive = no such curve, though single readings can be large; an effect the other way counts as inactive or inconclusive.

SMILES	HepG2 viability	DT40 TDP1 no CPT	IL1B secr inh	TDP1 block	TDP1 cell CPT	TGFb inhibitor
COc1ccc(C(=O)NCCc2ccccc2)cc1OC	-5%	9%	-1	·	-10%	24%
CCOC(=O)c1sc(NC(=O)CSc2nc3cccnc3n2C)nc1C	-5%	-14%	36	·	5%	18%
CCc1ccc(-c2cn(C3CCCCC3)c(=S)[nH]2)cc1	-3%	8.2µM*	-68*	5%	?	-19%
CCCCn1c(=N)n(CC(=O)c2ccc([N+](=O)[O-])cc2)c2ccccc21	·	·	·	2%	·	·
C=CC[n+]1cccc2cc(Br)ccc21	4%	-17%	·	·	-15%	-14%
CC(=O)OC[C@H]1O[C@@H](O/N=C2/[C@H]3O[C@@H]3[C@@H](O)[C@H]3[C@H]2CCn2c(=O)n(-c4ccccc4)c(=O)n23)[C@H](OC(C)=O)[C@@H](OC(C)=O)[C@@H]1OC(C)=O	·	·	·	3%[21 µM]	·	·
COc1ccc(-c2cc(C(=O)Nc3c(Cl)cc(Cl)cc3Cl)c3ccccc3n2)cc1OC	10%	?	20	8%	?	-3%
Cc1ccc2[nH]c(=O)c3cc(C(=O)N(C)c4ccccc4C)sc3c2c1	-5%	10µM*	?	-1%	?	3%
Clc1ccc(/C=C/c2ccnc3ccccc23)c(Cl)c1	-42%	3.5µM*	·	·	5.6µM*	?
CCc1nnc(NC(=O)CCC(=O)N2CCN(c3cc(Cl)ccc3C)CC2)s1	-9%	-2%	22	5%	?	-9%
O=C(Nc1cc(-c2ccccc2)[nH]n1)c1ccccc1F	-72%	?	-57*	·	-27%	-6%
COc1ccc(N2CCN(C(=O)c3ccc4c(c3)N(Cc3cc(C)ccc3C)C(=O)c3ccccc3S4=O)CC2)cc1 (stereo not given)	-4%	12µM*	·	9%	15µM*	?
O=C(COc1ccc(Cl)cc1Cl)Nc1ccc(-c2ccc(N3CCOCC3)nn2)cc1	9%	?	35	-3%	-9%	1%
CCOc1cccc(C(=O)Nc2ccncc2)c1	-24%	?	14	0%	23µM*	-9%
COc1ccc(NC(=O)c2cnc3sc(N4CCOCC4)nn3c2=O)c(OC)c1	-5%	3%	·	-3%	-15%	0%
Cc1ccsc1C(=O)N1CCCC(N2CCN(c3cccc(Cl)c3)CC2)C1 (stereo not given)	-29%	?	5	4%	?	-23%
CCOc1ccc(S(=O)(=O)N2CCCCC2)cc1NC(=O)c1ccccc1	6%	?	-1	·	-4%	8%
CC(=O)c1cccc(NC(=O)C2Cc3c(-c4ccccc4Oc4ccccc4)ccnc3O2)c1 (stereo not given)	-11%	16µM*	?	·	18µM*	-9%
CCc1ccccc1N(C(=O)c1snc(C(N)=O)c1N)C(C(=O)NCC1CCCO1)c1ccc(OC)c(OC)c1 (stereo not given)	9%	12µM*	8	2%	16µM*	1%
COc1ccc(-c2nn(-c3ccccc3)cc2C(=O)Nc2cccc(C(=O)O)c2)cc1[N+](=O)[O-]	-3%	?	29	22µM*	-17%	13%
COc1ccc(CCN(C)C(=O)c2cc(-c3ccccc3)nc3ccccc23)cc1OC	-1%	23µM*	17	7%	?	9%
O=C1[C@H]2[C@@H](C3CC3)N3C(=O)CN(Cc4ccccn4)C(=O)[C@@]3(Cc3ccccc3)[C@H]2C(=O)N1c1ccccc1	11%	4%	28	·	1%	9%
CN(C)CCCN(C(=O)COc1ccc(Cl)cc1)c1nc2cc3c(cc2s1)OCO3	-88%	13µM*	-100*	7%	8.2µM*	?
